KB-V1 MDR tox: qHTS assay for MDR1-selective chemotherapeutics: Primary screen using the drug-selected MDR subline cells KB-V1; KB-V1 MDR cells viability, CellTiter-Glo, 72 h; Potency, µM (titrated, usually from 46.1 µM), actives largely listed as cytotoxic; hit rate 3.4% among 400,000; further: on the % scale 0 is the no-effect control and ±100 the full control effect; nearly all actives have a fitted effect of over 60% in size
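Potencies derive from concentration-effect curves fitted to normalized luminescence (CellTiter-Glo) of KB-V1 cells treated for 72 h at 37 degrees C in phenol-red-free DMEM containing 10% FBS.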
HepG2 tox: qHTS for Inhibitors of TGF-b: Cytotox Counterscreen | AID 588856, 2011 | HepG2 CAGA-GFP viability, ATP luminescence, 18 h | hit rate 0.76% among 410,000 | Potency, µM (doses to about 46.1 µM), without a hit: at the highest dose activity change, negative = cytotoxicity, most hits filed as cytotoxic
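CellTiter-Glo luminescence gave cytotoxicity after 18 hours at 37 degrees C. The cells were HepG2 CAGA-GFP in 1% FBS DMEM, stimulated with 500 pg/mL TGF-beta after compound addition. %Activity was normalised to no-cell wells (complete cell-killing) and DMSO (no toxicity), and curves were fitted and classified.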
HT1080 IDH1KD tx: qHTS for induction of synthetic lethality in tumor cells producing 2HG: qHTS for the HT-1080-IDH1KD cell line; HT-1080 IDH1 knockdown viability, ATP luminescence, 48 h; Potency, µM (top dose mostly 46.1 µM), for inactives: at the top dose activity, negative = toxicity, most hits filed as cytotoxic; hit rate 2% among 360,000; AID 686971, 2013;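 further: 0% = DMSO wells and -100% = cell-free medium wells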
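Knockdown cells (IDH1KD HT-1080) received compounds 2 h after plating at 750 cells/well and were kept 48 h at 37 °C in 5% FBS RPMI. A CellTiter-Glo luminescence read gave % activity for curve fitting.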
KB-3-1 cytotox: qHTS assay for MDR1-selective chemotherapeutics: Primary screen using the parental adenocarcinoma cell KB-3-1; KB-3-1 viability, CellTiter-Glo ATP luminescence, 72 h; Potency, µM (doses to about 46.1 µM), usual class: cytotoxic; hit rate 1.4% among 400,000; further: on the % scale 0 is the no-effect control and ±100 the full control effect; nearly all actives have a fitted effect of over 60% in size
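Cytotoxicity measured as CellTiter-Glo luminescence after 72 h at 37 C. Compound titrations were pinned onto drug-naive KB-3-1 parental adenocarcinoma cells grown in DMEM with 10% FBS, and normalized data fitted to concentration-response curves.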
TGFb SMAD3 inh: qHTS for Inhibitors of TGF-b; HepG2 CAGA-GFP TGF-b/SMAD3 reporter, GFP fluorescence, 18 h; TGF-beta stimulated, 500 pg/mL final; Potency, µM (titrated, usually from 46.1 µM), without a hit: at the highest dose activity, negative = inhibition, most hits filed as inhibitors; hit rate 1.2% among 410,000; AID 588855, 2011; further: on the % scale 0 is the no-effect control and ±100 the full control effect; nearly all actives have a fitted effect of over 65% in size
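Inhibition of TGF-beta-driven CAGA-GFP reporter expression in HEPG2 cells is measured by cellular GFP fluorescence after 18 h stimulation with 500 pg/mL recombinant TGF-beta in 1% FBS medium at 37 degrees C.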
HT1080NT lethal: qHTS for induction of synthetic lethality in tumor cells producing 2HG: qHTS for the HT-1080-NT fibrosarcoma cell line. HT-1080-NT fibrosarcoma viability, CellTiter-Glo ATP luminescence, 48 h. Potency, µM (highest dose often 46.1 µM), without a hit: top-dose activity, negative = less viability, usual class: cytotoxic. hit rate 1.6% among 360,000;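 further: NT is the 2HG producing partner of a matched IDH1 knockdown line; 0% = DMSO-treated cells and -100% = media-only wells without cells; nearly all actives have a fitted effect of over 55% in size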
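Toxicity toward the 2HG-producing NT line was scored as %Activity, normalised to DMSO and no-cell wells, from CellTiter-Glo luminescence after 48 hours' treatment.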
* marks the source's active call; other numbers are inactive results. Most compounds without a hit are left out; they make up all but 6.6% or so of the library. The call rests on the fitted dose curve; in most records, active means well fitted curve in the direction sought with a large enough effect; inconclusive means small, poorly fitted or top-dose-only effect, or another doubt; inactive means no such curve, though single readings can be large; an effect the other way counts as inactive or inconclusive. Potency means the concentration at half of the fitted maximal effect.

Results for COc1cccc(Nc2nc(-c3ccccc3)c3cc(C)ccc3n2)c1 ?
HepG2 tox: -19%; TGFb SMAD3 inh: -29%

How did CCOC(=O)c1c(C)[nH]c(CCC(=O)Nc2c(Cl)cc(OC)cc2OC)c1C do in these assays?
HepG2 tox: -19%; TGFb SMAD3 inh: -9%

How did CCN(c1ccccc1)S(=O)(=O)c1ccc(Cl)c(NC(=O)CN(C)C2CCN(C)CC2)c1 do in these assays?
KB-V1 MDR tox: inactive; HepG2 tox: -43%; HT1080 IDH1KD tx: 23µM*; KB-3-1 cytotox: inconclusive; TGFb SMAD3 inh: 1%; HT1080NT lethal: inconclusive

Results for CCOc1ccccc1NC(=O)CN1C(=O)CC(c2ccc(OC)c(OC)c2)Sc2ccccc21 (centres undefined) ?
KB-V1 MDR tox: 18µM*; HepG2 tox: -23%; KB-3-1 cytotox: inconclusive; TGFb SMAD3 inh: -3%

Results for Cc1ccc(C)c(CN2CCC(CNC(=O)Nc3ccc(C)c(C)c3)CC2)c1 ?
KB-V1 MDR tox: 18µM*; HepG2 tox: -6%; HT1080 IDH1KD tx: 1%; KB-3-1 cytotox: inconclusive; TGFb SMAD3 inh: 0%; HT1080NT lethal: 10%

Results for COC(=O)c1ccc(OCC(O)CNC2CCCC2)cc1 (centres undefined) ?
KB-V1 MDR tox: inactive; HepG2 tox: -10%; HT1080 IDH1KD tx: 24%; KB-3-1 cytotox: inactive; TGFb SMAD3 inh: 1%; HT1080NT lethal: 7%

What do the screens show for `Cc1ccccc1CSCCNC(=O)CSCc1ccc([N+](=O)[O-])cc1`?
KB-V1 MDR tox: 16µM*; HepG2 tox: -12%; HT1080 IDH1KD tx: -2%; KB-3-1 cytotox: inactive; TGFb SMAD3 inh: -18%; HT1080NT lethal: -2%

What do the screens show for `COCCN(CC(=O)NC1CCCCC1)C(=O)/C=C/C(=O)c1ccc(OC)cc1O`?
KB-V1 MDR tox: inconclusive; HepG2 tox: 13µM*; HT1080 IDH1KD tx: inconclusive; KB-3-1 cytotox: 18µM*; TGFb SMAD3 inh: inconclusive; HT1080NT lethal: 23µM*

What do the screens show for `Cc1cccc(NC(=O)[C@H](Cc2c[nH]c3ccccc23)NC(=O)[C@@H]2Cc3ccccc3CN2)c1`?
KB-V1 MDR tox: inactive; HepG2 tox: -16%; HT1080 IDH1KD tx: -27%; KB-3-1 cytotox: 5.8µM*; TGFb SMAD3 inh: 4%; HT1080NT lethal: -14%

How did Cc1cc(C)cc(NC(=O)NCCc2c(C)nn(C)c2C)c1 do in these assays?
KB-V1 MDR tox: inactive; HepG2 tox: 12%; KB-3-1 cytotox: inactive; TGFb SMAD3 inh: -4%

How did CC1(C(=O)O)CCN1C(=O)c1ccccc1F (centres undefined) do in these assays?
KB-V1 MDR tox: inactive; HepG2 tox: 2%; HT1080 IDH1KD tx: 13%; KB-3-1 cytotox: inactive; TGFb SMAD3 inh: 4%; HT1080NT lethal: 4%

How did CN(C(=O)COC(=O)c1ccccc1C(=O)c1ccccc1)c1ccccc1 do in these assays?
KB-V1 MDR tox: 21µM*; HepG2 tox: -1%; HT1080 IDH1KD tx: -2%; KB-3-1 cytotox: inactive; TGFb SMAD3 inh: 7%; HT1080NT lethal: 10%

Results for O=C(COc1cccc2c1CCN(Cc1ccccc1)C2=O)N1CCCCC1 ?
KB-V1 MDR tox: inconclusive; HepG2 tox: 5%; HT1080 IDH1KD tx: -21%; KB-3-1 cytotox: inactive; TGFb SMAD3 inh: -5%; HT1080NT lethal: -15%

How did O=C(Nc1ccccc1)N1CCCC(c2nc(-c3cccs3)no2)C1 (centres undefined) do in these assays?
KB-V1 MDR tox: 12µM*; HepG2 tox: -21%; HT1080 IDH1KD tx: -25%; KB-3-1 cytotox: inactive; TGFb SMAD3 inh: -1%; HT1080NT lethal: -2%

What do the screens show for `O=C(Nc1ccc(OC(F)(F)F)cc1)Nc1cccnc1`?
KB-V1 MDR tox: inactive; HepG2 tox: -29%; HT1080 IDH1KD tx: 5%; KB-3-1 cytotox: inactive; TGFb SMAD3 inh: 1%; HT1080NT lethal: 6%

Results for O=C1/C(=C/c2ccccc2)CN(C(=O)CCN2CCOCC2)C/C1=C\c1ccccc1 ?
KB-V1 MDR tox: inconclusive; HepG2 tox: 16µM*; HT1080 IDH1KD tx: inconclusive; KB-3-1 cytotox: inactive; TGFb SMAD3 inh: 2.2µM*; HT1080NT lethal: inconclusive

How did CCOC(=O)/C=c1\s/c(=C\c2ccc3cc(OC)ccc3c2)c(=O)n1CC(=O)NCC1CCCO1 (centres undefined) do in these assays?
KB-V1 MDR tox: 18µM*; HepG2 tox: -2%; HT1080 IDH1KD tx: 17%; KB-3-1 cytotox: 21µM*; TGFb SMAD3 inh: 7%; HT1080NT lethal: 12%

Results for COc1ccc2c(c1)Cc1sc(NC(=O)c3ccc(Cl)cc3)nc1-2 ?
HepG2 tox: -14%; TGFb SMAD3 inh: -8%

How did CCC(C)Sc1cccc(-c2nc3ccc(C)cn3c2NC2CCCCC2)c1 (centres undefined) do in these assays?
KB-V1 MDR tox: inconclusive; HepG2 tox: -41%; HT1080 IDH1KD tx: -13%; KB-3-1 cytotox: inactive; TGFb SMAD3 inh: inconclusive; HT1080NT lethal: -16%

Results for CCCCNc1c(-c2ccc(SC3CCCCC3)c(OC)c2)nc2ccc(C)cn12 ?
KB-V1 MDR tox: inconclusive; HepG2 tox: 8.9µM*; HT1080 IDH1KD tx: inconclusive; KB-3-1 cytotox: inconclusive; TGFb SMAD3 inh: inconclusive; HT1080NT lethal: inconclusive

What do the screens show for `COC(=O)C1=C(C)Nc2c(c(=O)n(C)c(=O)n2C)C1c1cccc(O)c1` (centres undefined)?
KB-V1 MDR tox: inconclusive; HepG2 tox: 4%; HT1080 IDH1KD tx: 1%; KB-3-1 cytotox: inactive; TGFb SMAD3 inh: 9%; HT1080NT lethal: 1%

Results for COC(=O)c1cccc(NC(=S)NCCC2=CCCCC2)c1 ?
KB-V1 MDR tox: inconclusive; HepG2 tox: -23%; HT1080 IDH1KD tx: 21µM*; KB-3-1 cytotox: inconclusive; TGFb SMAD3 inh: 0%; HT1080NT lethal: -24%

What do the screens show for `COc1ccc(CC(N)c2csc(Nc3ncccn3)n2)cc1` (centres undefined)?
KB-V1 MDR tox: inactive; HepG2 tox: -7%; HT1080 IDH1KD tx: inconclusive; KB-3-1 cytotox: inactive; TGFb SMAD3 inh: -27%; HT1080NT lethal: -30%

What do the screens show for `CC(=O)NC12CC3CC(C1)CC(C(=O)Nc1ccc(C)c(S(=O)(=O)N4CCCCCC4)c1)(C3)C2`?
KB-V1 MDR tox: 21µM*; HepG2 tox: -14%; HT1080 IDH1KD tx: -3%; KB-3-1 cytotox: inconclusive; TGFb SMAD3 inh: 0%; HT1080NT lethal: -2%

How did Cc1ccc2c(c1)C1(C=CC(=O)C=C1)CC(=O)N2C do in these assays?
HepG2 tox: -3%; TGFb SMAD3 inh: -18%

From PubChem BioAssay
